{"source": "the supplement of paper PMC12819154", "about": "“High-throughput peptide-centric local stability assay extends protein–ligand identification to membrane proteins, tissues and bacteria” (Nature Structural & Molecular Biology, 2025)", "data": [{"compound": "CN[C@@H]1C[C@H]2O[C@@](C)([C@@H]1OC)n1c3ccccc3c3c4c(c5c6ccccc6n2c5c31)C(=O)NC4 [staurosporine]", "assay": "log2 fold change of tryptic peptide abundance, ligand vs vehicle (limited proteolysis) (log2 ratio); higher = more trypsin-susceptible (destabilized)", "settings": "ligand concentration: 20 uM; sample: mouse liver crude lysate; replicate design: treated separately", "values": [{"target": "UniProt P34928 (peptide sequence: AWFSEAFGK, peptide start residue: 70)", "sequence (P34928 whole entry)": "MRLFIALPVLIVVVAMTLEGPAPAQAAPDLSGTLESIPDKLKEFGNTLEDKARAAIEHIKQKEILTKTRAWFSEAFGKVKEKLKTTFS", "log2 fold change": 0.496}, {"target": "UniProt Q99KH8 (peptide sequence: GEPPHSELHPMK, peptide start residue: 215)", "log2 fold change": -1.74}, {"target": "UniProt Q5F2E8 (peptide sequence: AGNILLTEPGQVK, peptide start residue: 150)", "sequence (Q5F2E8 whole entry)": "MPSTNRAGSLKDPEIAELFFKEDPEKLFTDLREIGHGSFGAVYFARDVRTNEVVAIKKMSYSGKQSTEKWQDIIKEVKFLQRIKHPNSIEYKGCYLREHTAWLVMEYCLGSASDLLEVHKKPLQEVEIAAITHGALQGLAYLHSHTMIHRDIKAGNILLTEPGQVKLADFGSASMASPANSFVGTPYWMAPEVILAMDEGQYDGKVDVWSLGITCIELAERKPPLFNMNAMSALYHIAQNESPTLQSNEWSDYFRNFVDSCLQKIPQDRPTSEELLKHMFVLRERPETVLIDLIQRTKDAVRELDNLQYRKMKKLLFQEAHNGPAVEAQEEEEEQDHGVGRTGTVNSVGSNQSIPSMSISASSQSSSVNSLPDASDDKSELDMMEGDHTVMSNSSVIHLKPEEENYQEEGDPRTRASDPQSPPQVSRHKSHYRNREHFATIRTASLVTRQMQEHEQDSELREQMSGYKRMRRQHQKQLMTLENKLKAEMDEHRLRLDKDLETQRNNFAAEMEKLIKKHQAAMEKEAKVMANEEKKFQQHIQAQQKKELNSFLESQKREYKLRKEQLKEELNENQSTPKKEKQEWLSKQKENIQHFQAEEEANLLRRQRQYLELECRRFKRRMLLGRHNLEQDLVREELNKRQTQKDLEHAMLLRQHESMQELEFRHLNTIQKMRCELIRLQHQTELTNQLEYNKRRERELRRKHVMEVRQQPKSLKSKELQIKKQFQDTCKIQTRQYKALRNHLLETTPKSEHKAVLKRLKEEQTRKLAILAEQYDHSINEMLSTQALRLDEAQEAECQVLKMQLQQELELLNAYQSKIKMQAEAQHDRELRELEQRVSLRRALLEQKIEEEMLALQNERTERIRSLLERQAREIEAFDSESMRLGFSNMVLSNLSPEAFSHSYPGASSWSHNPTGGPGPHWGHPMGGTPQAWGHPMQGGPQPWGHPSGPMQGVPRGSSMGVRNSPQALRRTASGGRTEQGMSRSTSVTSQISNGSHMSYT", "log2 fold change": -2.13}, {"target": "UniProt Q4LDG0 (peptide sequence: NQPFLGYR, peptide start residue: 501)", "log2 fold change": 0.345}, {"target": "UniProt P70697 (peptide sequence: FALPYIR, peptide start residue: 232)", "log2 fold change": 0.384}, {"target": "UniProt Q9CR62 (peptide sequence: NGLDVLLK, peptide start residue: 261)", "sequence (Q9CR62 whole entry)": "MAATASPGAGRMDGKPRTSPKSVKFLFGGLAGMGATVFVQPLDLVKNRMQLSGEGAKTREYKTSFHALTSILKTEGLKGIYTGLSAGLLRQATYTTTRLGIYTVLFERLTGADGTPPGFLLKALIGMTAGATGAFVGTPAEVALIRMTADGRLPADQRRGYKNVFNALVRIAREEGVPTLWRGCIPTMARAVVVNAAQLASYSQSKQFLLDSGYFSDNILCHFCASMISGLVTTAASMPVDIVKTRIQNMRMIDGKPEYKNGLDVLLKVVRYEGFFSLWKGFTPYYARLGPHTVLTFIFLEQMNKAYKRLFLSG", "log2 fold change": 0.377}, {"target": "UniProt Q60648 (peptide sequence: IQSILSSGGK, peptide start residue: 170)", "log2 fold change": -0.484}, {"target": "UniProt Q07417 (peptide sequence: GISAFLVPMPTPGLTLGKKEDK, peptide start residue: 209)", "log2 fold change": 0.268}, {"target": "UniProt P50285 (peptide sequence: TQLREPVLNDELPGR, peptide start residue: 277)", "sequence (P50285 whole entry)": "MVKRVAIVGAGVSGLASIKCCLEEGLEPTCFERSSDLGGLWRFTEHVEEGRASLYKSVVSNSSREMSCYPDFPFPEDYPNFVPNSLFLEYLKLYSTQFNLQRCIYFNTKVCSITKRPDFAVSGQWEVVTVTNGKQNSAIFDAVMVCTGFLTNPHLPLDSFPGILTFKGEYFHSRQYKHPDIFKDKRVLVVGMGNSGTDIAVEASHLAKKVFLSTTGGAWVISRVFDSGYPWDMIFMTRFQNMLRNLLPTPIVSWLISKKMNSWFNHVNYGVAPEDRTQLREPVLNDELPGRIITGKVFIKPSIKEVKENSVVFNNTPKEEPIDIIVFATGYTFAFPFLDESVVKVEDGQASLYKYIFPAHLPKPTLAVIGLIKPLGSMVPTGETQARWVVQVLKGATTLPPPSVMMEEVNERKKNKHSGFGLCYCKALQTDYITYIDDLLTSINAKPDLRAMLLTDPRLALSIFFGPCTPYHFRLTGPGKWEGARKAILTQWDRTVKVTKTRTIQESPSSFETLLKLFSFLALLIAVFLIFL", "log2 fold change": 0.327}, {"target": "UniProt Q9R117 (peptide sequence: NVLLDNDR, peptide start residue: 1025)", "log2 fold change": -1.42}, {"target": "UniProt Q6ZWQ0 (peptide sequence: INDRWQHLFDVIGSR, peptide start residue: 5986)", "log2 fold change": 0.927}, {"target": "UniProt Q9DBG5 (peptide sequence: VGQMVISGVDR, peptide start residue: 185)", "sequence (Q9DBG5 whole entry)": "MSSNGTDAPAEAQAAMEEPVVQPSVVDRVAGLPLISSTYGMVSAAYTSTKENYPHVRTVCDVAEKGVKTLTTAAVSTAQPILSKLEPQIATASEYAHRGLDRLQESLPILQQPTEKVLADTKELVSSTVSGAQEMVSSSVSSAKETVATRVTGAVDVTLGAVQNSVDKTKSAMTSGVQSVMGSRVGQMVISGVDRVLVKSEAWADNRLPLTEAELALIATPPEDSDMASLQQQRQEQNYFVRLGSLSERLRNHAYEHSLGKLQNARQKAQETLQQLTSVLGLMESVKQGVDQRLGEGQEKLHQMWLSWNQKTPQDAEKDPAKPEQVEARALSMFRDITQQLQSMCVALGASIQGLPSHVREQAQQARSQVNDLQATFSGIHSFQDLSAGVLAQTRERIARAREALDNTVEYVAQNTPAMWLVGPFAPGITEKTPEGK", "log2 fold change": 0.534}, {"target": "UniProt Q9D8V0 (peptide sequence: SSSDMPETITSR, peptide start residue: 62)", "log2 fold change": -1.22}, {"target": "UniProt Q61335 (peptide sequence: QAESASEAAK, peptide start residue: 139)", "sequence (Q61335 whole entry)": "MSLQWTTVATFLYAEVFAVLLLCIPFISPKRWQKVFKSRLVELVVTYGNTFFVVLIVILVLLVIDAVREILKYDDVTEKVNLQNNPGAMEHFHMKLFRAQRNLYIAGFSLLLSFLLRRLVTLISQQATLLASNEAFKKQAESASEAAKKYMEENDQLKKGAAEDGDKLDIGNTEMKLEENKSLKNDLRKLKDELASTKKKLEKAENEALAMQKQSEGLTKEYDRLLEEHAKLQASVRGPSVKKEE", "log2 fold change": 0.352}, {"target": "UniProt P56593 (peptide sequence: FSNFAPLGIPR, peptide start residue: 360)", "log2 fold change": -0.352}, {"target": "UniProt Q8VDM4 (peptide sequence: SETELKDTYAR, peptide start residue: 546)", "log2 fold change": -1.29}, {"target": "UniProt P31324 (peptide sequence: LKVVDVIGTK, peptide start residue: 284)", "log2 fold change": 1.51}, {"target": "UniProt Q99KG5 (peptide sequence: VLYYMEK, peptide start residue: 347)", "sequence (Q99KG5 whole entry)": "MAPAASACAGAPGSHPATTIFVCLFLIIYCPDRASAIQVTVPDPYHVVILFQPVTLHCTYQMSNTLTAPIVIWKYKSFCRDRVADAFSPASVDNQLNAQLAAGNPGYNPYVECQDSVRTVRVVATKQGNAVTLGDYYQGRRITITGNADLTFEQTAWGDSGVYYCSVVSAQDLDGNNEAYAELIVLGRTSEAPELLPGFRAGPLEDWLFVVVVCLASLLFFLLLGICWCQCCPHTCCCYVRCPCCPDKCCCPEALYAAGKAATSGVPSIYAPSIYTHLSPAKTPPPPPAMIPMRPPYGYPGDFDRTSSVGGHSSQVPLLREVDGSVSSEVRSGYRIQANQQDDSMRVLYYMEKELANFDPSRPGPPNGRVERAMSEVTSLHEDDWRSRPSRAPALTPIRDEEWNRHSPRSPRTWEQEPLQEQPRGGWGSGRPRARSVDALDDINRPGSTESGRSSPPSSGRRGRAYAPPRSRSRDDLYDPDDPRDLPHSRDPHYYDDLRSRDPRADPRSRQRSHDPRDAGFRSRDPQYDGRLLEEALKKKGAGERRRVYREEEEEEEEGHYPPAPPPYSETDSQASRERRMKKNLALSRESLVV", "log2 fold change": -0.236}, {"target": "UniProt Q9CZW6 (peptide sequence: GASWLGKR, peptide start residue: 64)", "log2 fold change": -0.952}, {"target": "UniProt P43142 (peptide sequence: YLPKEQAR, peptide start residue: 334)", "log2 fold change": -0.325}, {"target": "UniProt Q8JZY4 (peptide sequence: YLYLCVFHK, peptide start residue: 178)", "sequence (Q8JZY4 whole entry)": "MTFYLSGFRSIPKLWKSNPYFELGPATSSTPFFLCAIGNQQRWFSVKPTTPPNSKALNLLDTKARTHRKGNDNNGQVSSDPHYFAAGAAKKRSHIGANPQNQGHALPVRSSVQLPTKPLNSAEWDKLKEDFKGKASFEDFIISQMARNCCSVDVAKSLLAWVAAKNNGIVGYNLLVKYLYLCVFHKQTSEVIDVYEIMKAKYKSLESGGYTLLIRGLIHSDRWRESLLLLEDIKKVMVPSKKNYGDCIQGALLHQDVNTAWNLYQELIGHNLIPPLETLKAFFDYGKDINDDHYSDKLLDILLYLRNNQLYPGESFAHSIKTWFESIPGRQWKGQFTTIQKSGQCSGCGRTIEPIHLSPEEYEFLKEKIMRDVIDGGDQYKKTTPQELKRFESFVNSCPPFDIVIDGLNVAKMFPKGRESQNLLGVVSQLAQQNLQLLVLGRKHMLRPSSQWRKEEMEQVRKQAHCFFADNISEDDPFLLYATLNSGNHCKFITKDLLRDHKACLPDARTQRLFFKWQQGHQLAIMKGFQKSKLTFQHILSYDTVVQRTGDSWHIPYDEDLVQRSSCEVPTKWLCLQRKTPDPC", "log2 fold change": 0.47}, {"target": "UniProt Q9DBN5 (peptide sequence: NEKDLEEIPSNVR, peptide start residue: 804)", "sequence (Q9DBN5 whole entry)": "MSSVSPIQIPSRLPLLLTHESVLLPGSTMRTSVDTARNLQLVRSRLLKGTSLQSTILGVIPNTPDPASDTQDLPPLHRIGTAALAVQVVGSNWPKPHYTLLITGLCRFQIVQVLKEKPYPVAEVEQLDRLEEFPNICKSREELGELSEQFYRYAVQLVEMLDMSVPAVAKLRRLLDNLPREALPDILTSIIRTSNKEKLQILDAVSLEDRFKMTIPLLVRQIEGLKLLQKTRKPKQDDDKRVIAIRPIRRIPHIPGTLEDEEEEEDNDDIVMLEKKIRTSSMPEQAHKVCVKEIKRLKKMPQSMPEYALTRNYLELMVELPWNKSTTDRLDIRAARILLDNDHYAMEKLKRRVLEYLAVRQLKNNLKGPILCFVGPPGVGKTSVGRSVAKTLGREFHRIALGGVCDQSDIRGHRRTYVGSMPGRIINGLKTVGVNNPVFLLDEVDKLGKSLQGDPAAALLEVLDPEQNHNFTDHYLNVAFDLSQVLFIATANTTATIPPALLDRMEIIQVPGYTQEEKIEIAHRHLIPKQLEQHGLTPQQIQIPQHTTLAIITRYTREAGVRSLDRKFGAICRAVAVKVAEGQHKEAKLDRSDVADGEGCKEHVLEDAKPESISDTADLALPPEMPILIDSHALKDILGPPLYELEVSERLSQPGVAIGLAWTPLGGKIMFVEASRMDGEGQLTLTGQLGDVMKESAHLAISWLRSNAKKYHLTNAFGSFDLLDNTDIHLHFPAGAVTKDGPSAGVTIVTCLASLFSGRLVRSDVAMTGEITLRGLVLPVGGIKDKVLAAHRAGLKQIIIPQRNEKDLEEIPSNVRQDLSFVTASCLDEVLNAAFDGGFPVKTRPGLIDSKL", "log2 fold change": -1.06}, {"target": "UniProt Q8R1Q8 (peptide sequence: NIDLVYK, peptide start residue: 292)", "log2 fold change": 0.28}, {"target": "UniProt Q7TMY8 (peptide sequence: HLGYTLCK, peptide start residue: 3630)", "log2 fold change": 0.491}, {"target": "UniProt Q8VCR2 (peptide sequence: ALLPSMLR, peptide start residue: 154)", "log2 fold change": -0.279}, {"target": "UniProt O70589 (peptide sequence: FTSSPGLSTEDLKR, peptide start residue: 48)", "log2 fold change": -2.83}, {"target": "UniProt Q7TT50 (peptide sequence: FQFPSHVTDVSEEAK, peptide start residue: 300)", "log2 fold change": -1.06}, {"target": "UniProt P10649 (peptide sequence: YIATPIFSK, peptide start residue: 203)", "sequence (P10649 whole entry)": "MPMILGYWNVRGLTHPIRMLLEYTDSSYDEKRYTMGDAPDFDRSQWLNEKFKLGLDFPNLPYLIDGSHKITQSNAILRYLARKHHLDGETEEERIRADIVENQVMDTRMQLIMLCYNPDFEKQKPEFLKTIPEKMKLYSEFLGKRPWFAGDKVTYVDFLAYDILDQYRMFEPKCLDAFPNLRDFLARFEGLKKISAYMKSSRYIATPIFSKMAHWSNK", "log2 fold change": 0.584}, {"target": "UniProt Q61161 (peptide sequence: GLHHLHSQGK, peptide start residue: 123)", "log2 fold change": -1.65}, {"target": "UniProt P47911 (peptide sequence: HQEGEIFDTEK, peptide start residue: 235)", "log2 fold change": 0.281}, {"target": "UniProt Q8CAS9 (peptide sequence: NILDYVTK, peptide start residue: 221)", "log2 fold change": 0.389}]}]}
